Assay [1] has as its target Homeodomain-interacting protein kinase 1 (Homo sapiens) (UniProt Q86Z02). The settings on record: at 0.1 µM.
Assay [2] has the same target. The settings on record: at 1 µM.
Assay [3] has as its target T1, Homeodomain-interacting protein kinase 4 (Homo sapiens) (UniProt Q8NE63).
T1 sequence (whole entry): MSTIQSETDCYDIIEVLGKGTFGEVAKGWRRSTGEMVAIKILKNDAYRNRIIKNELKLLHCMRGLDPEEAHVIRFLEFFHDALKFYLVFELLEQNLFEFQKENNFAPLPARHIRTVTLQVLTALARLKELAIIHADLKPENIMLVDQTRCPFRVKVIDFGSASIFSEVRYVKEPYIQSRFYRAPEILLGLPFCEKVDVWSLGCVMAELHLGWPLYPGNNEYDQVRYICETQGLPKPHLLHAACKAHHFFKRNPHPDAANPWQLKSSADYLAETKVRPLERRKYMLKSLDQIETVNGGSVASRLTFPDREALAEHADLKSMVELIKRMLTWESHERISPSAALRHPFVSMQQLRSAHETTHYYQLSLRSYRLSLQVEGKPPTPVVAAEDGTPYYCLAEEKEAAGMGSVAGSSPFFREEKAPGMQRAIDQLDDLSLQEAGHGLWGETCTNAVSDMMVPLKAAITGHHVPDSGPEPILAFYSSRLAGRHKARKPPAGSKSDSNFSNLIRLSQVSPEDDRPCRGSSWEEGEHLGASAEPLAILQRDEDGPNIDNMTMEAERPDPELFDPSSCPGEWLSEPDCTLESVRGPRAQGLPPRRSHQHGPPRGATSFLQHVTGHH
The settings on record: at 0.1 µM.

The target of assay [4] is T1, Homeodomain-interacting protein kinase 4 (Homo sapiens). The following applies: at 1 µM.
Assay [5] has as its target Mitogen-activated protein kinase 9 (Homo sapiens) (UniProt P45984). The following applies: at 0.1 µM.
Assay [6] shares this target. The settings on record: at 1 µM.
Assay [7] concerns the target Mitogen-activated protein kinase 1 (Homo sapiens) (UniProt P28482). The following applies: at 0.1 µM.
For assay [8] the target is unchanged. The settings on record: at 1 µM.
The target in assay [9] is Mitogen-activated protein kinase 3 (Homo sapiens) (UniProt P27361). The following applies: at 0.1 µM.
Chain of Mitogen-activated protein kinase 3 (Homo sapiens) (P27361 whole entry): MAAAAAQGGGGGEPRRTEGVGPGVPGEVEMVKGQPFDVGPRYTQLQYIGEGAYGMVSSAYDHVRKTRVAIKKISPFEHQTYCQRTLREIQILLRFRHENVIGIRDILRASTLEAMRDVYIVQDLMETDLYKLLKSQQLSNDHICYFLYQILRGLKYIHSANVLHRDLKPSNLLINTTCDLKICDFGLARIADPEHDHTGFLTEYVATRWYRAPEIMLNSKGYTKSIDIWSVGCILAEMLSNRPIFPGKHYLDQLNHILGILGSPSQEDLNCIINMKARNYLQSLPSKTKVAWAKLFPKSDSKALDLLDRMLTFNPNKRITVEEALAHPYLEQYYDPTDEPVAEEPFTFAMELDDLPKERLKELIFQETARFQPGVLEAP
The target is the same in assay [10]. The following applies: at 1 µM.
The target of assay [11] is SRSF protein kinase 3 (Homo sapiens) (UniProt Q9UPE1). The settings on record: at 0.1 µM.
Chain of SRSF protein kinase 3 (Homo sapiens) (Q9UPE1 whole entry): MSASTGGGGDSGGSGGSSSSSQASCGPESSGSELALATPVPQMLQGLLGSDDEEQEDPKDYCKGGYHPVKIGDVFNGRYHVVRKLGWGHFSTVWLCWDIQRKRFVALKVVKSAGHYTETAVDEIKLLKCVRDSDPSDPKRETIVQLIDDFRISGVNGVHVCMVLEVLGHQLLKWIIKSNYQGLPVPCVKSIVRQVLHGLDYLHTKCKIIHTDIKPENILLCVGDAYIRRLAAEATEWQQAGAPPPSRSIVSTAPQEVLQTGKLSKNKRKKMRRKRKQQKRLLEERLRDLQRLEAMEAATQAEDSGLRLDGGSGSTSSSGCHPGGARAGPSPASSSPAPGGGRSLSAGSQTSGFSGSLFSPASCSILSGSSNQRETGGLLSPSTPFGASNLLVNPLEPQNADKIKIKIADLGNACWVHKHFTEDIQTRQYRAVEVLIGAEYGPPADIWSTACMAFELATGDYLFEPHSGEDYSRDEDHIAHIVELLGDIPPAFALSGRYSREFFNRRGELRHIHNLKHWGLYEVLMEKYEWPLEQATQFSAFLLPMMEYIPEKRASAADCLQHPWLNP
For assay [12] the target is unchanged. The following applies: at 1 µM.
Assay [13] addresses Mitogen-activated protein kinase 14 (Homo sapiens) (UniProt Q16539). The following applies: at 0.1 µM.
Assay [14] shares this target. The settings on record: at 1 µM.
Assay [15] addresses Mitogen-activated protein kinase 11 (Homo sapiens) (UniProt Q15759). The following applies: at 0.1 µM.
Assay [16] has the same target. The settings on record: at 1 µM.
Assay [17] addresses T2, Mitogen-activated protein kinase 13 (Homo sapiens) (UniProt O15264).
T2 sequence (whole entry): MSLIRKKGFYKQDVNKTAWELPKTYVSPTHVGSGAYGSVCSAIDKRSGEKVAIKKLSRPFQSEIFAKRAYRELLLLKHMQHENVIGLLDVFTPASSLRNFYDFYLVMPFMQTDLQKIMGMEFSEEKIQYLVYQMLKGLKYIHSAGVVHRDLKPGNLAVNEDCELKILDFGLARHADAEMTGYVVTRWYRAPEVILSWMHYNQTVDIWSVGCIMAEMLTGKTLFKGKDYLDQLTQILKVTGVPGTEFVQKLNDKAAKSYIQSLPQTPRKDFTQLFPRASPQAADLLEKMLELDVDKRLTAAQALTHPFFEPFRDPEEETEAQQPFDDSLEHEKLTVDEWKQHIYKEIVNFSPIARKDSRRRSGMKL
The settings on record: at 0.1 µM.

Assay [18] deals with T2, Mitogen-activated protein kinase 13 (Homo sapiens). The settings on record: at 1 µM.
Assay [19] addresses T3, Mitogen-activated protein kinase 12 (Homo sapiens) (UniProt P53778).
T3 sequence (whole entry): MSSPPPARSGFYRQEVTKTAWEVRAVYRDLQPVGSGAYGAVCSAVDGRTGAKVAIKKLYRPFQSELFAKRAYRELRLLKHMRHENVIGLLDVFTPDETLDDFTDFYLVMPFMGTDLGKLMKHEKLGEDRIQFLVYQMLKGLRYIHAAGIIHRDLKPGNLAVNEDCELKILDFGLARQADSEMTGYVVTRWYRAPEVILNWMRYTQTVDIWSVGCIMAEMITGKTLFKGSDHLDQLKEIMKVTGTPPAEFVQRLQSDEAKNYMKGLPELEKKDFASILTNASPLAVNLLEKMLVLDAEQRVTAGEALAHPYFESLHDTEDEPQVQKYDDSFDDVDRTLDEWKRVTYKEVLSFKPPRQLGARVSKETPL
The following applies: at 0.1 µM.

For assay [20], the target named is Glycogen synthase kinase-3 beta (Homo sapiens) (UniProt P49841). The following applies: at 1 µM.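 Further: reported values are mean percent inhibition of GSK3B.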
Chain of Glycogen synthase kinase-3 beta (Homo sapiens) (P49841 whole entry, looked up): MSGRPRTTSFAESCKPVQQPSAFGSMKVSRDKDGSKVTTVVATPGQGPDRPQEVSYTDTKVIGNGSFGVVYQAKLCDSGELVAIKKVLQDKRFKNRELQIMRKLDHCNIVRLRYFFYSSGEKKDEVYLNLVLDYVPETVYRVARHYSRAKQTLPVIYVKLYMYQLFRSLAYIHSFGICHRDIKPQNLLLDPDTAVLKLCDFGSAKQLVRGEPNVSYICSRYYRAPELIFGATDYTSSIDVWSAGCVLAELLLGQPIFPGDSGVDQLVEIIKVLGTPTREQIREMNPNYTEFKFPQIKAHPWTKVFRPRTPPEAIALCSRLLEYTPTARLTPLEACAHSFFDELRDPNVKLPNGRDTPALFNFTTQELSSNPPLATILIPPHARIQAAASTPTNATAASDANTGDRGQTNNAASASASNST

Chain of Mitogen-activated protein kinase 14 (Homo sapiens) (Q16539 whole entry): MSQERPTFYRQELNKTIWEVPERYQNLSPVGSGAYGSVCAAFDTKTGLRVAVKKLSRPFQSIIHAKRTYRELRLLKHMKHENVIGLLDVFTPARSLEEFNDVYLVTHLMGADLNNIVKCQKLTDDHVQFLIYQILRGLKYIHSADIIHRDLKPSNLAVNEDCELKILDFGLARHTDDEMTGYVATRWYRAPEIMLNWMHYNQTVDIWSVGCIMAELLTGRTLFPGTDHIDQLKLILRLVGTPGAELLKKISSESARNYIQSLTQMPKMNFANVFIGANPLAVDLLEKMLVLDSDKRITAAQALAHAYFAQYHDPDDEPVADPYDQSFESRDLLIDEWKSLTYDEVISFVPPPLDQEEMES
Chain of Homeodomain-interacting protein kinase 1 (Homo sapiens) (Q86Z02 whole entry, looked up): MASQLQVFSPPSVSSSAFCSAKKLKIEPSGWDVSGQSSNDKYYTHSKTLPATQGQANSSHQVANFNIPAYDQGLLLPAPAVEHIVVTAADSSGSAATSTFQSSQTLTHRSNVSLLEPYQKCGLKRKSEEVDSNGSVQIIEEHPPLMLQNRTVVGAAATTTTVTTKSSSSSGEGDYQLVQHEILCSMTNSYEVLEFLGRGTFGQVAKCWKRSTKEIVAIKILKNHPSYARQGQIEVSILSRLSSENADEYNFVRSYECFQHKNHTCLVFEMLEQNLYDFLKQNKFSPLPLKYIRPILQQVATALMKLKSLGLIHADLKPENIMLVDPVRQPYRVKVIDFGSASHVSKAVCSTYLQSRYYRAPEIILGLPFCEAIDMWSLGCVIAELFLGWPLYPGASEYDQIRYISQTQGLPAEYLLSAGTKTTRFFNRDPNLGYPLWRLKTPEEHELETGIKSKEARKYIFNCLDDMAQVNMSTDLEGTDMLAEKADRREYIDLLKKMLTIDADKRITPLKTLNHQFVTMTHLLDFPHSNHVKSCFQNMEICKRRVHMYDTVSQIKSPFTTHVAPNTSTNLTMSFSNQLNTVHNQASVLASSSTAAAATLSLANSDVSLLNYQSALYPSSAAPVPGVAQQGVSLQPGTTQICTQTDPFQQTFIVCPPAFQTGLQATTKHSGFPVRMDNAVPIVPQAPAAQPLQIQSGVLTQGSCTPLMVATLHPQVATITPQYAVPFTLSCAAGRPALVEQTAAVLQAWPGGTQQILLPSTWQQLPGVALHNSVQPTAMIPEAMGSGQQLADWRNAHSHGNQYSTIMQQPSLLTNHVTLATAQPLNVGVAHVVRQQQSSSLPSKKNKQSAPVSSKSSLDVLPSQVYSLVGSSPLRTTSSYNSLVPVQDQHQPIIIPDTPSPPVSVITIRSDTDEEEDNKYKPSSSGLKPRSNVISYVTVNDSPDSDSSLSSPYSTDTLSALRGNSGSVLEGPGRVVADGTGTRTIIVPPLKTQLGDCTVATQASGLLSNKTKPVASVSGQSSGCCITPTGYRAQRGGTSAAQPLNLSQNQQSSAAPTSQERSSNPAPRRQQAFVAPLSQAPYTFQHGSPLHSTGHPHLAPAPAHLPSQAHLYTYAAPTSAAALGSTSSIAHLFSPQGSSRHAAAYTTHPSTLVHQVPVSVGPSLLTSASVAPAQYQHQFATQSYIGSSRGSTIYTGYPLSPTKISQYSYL
Chain of Mitogen-activated protein kinase 9 (Homo sapiens) (P45984 whole entry, looked up): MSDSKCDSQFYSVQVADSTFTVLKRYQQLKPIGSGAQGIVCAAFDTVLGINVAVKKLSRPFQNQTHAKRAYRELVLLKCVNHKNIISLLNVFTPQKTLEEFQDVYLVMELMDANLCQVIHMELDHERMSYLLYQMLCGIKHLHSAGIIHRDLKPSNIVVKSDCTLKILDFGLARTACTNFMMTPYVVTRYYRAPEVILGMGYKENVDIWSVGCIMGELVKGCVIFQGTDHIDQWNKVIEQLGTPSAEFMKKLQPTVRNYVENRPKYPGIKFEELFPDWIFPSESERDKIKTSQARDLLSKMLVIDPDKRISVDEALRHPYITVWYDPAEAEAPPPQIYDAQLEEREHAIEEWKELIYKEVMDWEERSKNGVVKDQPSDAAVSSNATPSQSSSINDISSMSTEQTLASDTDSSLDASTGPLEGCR
Chain of Mitogen-activated protein kinase 11 (Homo sapiens) (Q15759 whole entry): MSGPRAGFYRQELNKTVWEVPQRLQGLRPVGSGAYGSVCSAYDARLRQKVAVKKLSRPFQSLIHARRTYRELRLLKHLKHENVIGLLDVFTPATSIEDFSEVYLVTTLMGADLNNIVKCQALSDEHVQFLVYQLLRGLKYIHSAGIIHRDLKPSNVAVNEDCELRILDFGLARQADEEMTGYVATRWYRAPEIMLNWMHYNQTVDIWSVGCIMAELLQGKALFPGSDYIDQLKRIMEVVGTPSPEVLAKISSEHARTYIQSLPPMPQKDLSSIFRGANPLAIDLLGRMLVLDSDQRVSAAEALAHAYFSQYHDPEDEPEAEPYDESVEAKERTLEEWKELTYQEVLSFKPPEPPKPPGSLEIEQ
Chain of Mitogen-activated protein kinase 1 (Homo sapiens) (P28482 whole entry): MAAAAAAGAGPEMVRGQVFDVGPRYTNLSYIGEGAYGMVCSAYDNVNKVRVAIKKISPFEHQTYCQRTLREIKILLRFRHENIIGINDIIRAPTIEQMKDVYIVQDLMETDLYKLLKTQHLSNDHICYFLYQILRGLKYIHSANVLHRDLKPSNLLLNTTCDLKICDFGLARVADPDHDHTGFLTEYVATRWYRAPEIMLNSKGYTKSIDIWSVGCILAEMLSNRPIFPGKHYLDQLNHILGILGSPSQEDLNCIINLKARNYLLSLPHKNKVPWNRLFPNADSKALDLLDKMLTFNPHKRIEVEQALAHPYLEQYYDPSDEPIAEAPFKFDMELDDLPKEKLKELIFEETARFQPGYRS

On to `O=C(Nc1n[nH]c2cc(-c3cc(F)ccc3F)ccc12)C1CC1`, for which the inhibition in [1] was -1.3%; in assay [2] it was 1.85%; in assay [3], -0.9%; in [4], 3.56%; in assay [5], 4.38%; in assay [6] it was 6.23%. The inhibition is 2.24% in assay [7]; 4.09% in assay [8]; 4.01% in [9]; 0.63% in assay [10]; -2.33% in assay [11]; -2.21% in [12]. The inhibition in assay [13] was 1.76%; in assay [14] it was 8.79%; in assay [15] it was 3.95%; in [16], 7.57%; in assay [17] it was -0.68%; in assay [18] it was 4.17%. In [19], the inhibition was found to be 0.34%.

As for `O=C1Nc2ccc(I)cc2C1=Cc1cc(Br)c(O)c(Br)c1`, the inhibition in [20] was 5.98%; in assay [1] it was -1.21%; in [2] it was 6.66%; in assay [3] it was -0.29%; in [4], 6.76%; in assay [5], 5.13%. Also, the inhibition was 7.68% in assay [6]; 2.02% in [7]; 4.96% in assay [8]; 3.73% in assay [9]; 96.8% in [10]; 3.61% in assay [11]. Also, the inhibition amounted to 0.2% in [12]; 5.09% in assay [13]; 8.57% in assay [14]; 1.97% in assay [15]; 4.59% in [16]; 4.77% in [18]. In assay [19], the inhibition was determined as 3.23%.

On to `CCc1ccc(Oc2nccc(-c3c(-c4ccc(F)cc4)ncn3C3CCNCC3)n2)cc1`, for which the inhibition in [20] is 7.29%; in assay [1] it was -2.3%; in assay [2] it was 1.77%; in assay [3], 0.48%; in assay [4], 2.99%; in [7], 6.77%. Besides, the inhibition in [8] turned out to be 11.6%; in [9] it was 5.92%; in [10] it was 8.24%; in assay [11], 3.09%; in [12] it was 0.07%.

Turning to `CCN(CC)Cc1ccc(Nc2nccc(-c3cnn4ncccc34)n2)cc1`, the inhibition is 62.3% in [20]; 50.6% in assay [1]; 71.9% in [2]; 18.1% in assay [3]; 59% in assay [4]; 6.18% in [5]. The inhibition in assay [6] was 30.9%; in [7], 6.89%; in assay [8], 15.8%; in assay [10], 7.61%; in [11] it was -1.94%; in assay [12], -0.22%. For the same molecule, the inhibition in assay [13] amounted to 6.95%; in assay [14], 13.1%; in [15] it was 3.23%; in assay [16], 4.99%; in assay [17], 4.71%; in assay [18], 9.25%. For the same molecule, the inhibition in assay [19] amounted to 3.65%.

Take `COc1ccc(C2=C(N3CCc4ccccc43)C(=O)NC2=O)cc1`: the inhibition in assay [1] is 4.48%; in [2], 8.68%; in assay [3], 3.35%; in [4] it was 4.04%; in assay [5], 3.78%; in assay [6], 7.16%. For the same molecule, the inhibition in assay [7] is -0.01%; in [8], 5.89%; in [9], 4.13%; in assay [10], 5.25%; in assay [11] it was 0.52%; in [12], 1.43%. The inhibition in assay [13] is 3.41%; in assay [14], 12.2%; in assay [15], 4.81%; in [16] it was 8.67%; in assay [17], -0.17%; in [18], 3.67%. In addition, the inhibition in assay [19] is 12%.

On to `COc1ccc2cc(-c3c(-c4ccncc4)nc(-c4ccc(S(C)(=O)=O)cc4C)n3C)ccc2c1`, for which the inhibition in assay [20] was 6.76%; in assay [1], 0.5%; in [2], -0.46%; in assay [3] it was -0.03%; in assay [4], 1.88%; in assay [5] it was 4.44%. For the same molecule, the inhibition in [6] is 10.1%; in assay [7] it was 5.2%; in [8], 5.44%; in assay [9] it was 3.83%; in assay [10] it was 2.57%; in assay [11], -1.96%. In addition, the inhibition in assay [12] is -4.7%; in assay [13], 14.2%; in [14] it was 17.3%; in assay [15] it was 2.54%; in assay [16] it was 11%; in assay [17], 2.15%. The figures for the inhibition in assay [18] and in assay [19] were 5.04% and 3.44%, respectively.

Turning to `O=C(NCC1CC1)c1ccc(-c2cccc(C(=O)NC3CC3)c2)cc1`, the inhibition was 0.48% in assay [20]; -0.22% in assay [1]; 5.27% in [2]; 2.02% in assay [3]; 5.47% in [4]; 3.38% in assay [5]. For the same molecule, the inhibition amounted to 2.6% in [6]; 1.42% in [7]; 1.43% in assay [8]; 1.22% in [9]; 0.8% in [10]; 1.6% in [11]. Besides, the inhibition in assay [12] came out at 1.04%; in [13], 1.13%; in assay [14], 13.9%; in assay [15], 2.37%; in assay [16] it was 7.97%; in [17], 1.41%. Besides, the figures for the inhibition in assay [18] and in [19] were 3.97% and 4.08%, respectively.

In general, inhibition refers to the relative decrease from the control value, in per cent.
